Records with an inconclusive call do not appear. Unmarked numbers belong to inactive results. Activity calls are given as the source filed them. Calls follow the shape of the dose curve; as a rule, active = well fitted inhibition curve with a large enough effect; inconclusive = small, poorly fitted or top-dose-only effect; inactive = flat fitted curve, though single readings scatter.
Test system: Zika virus NS2B-NS3 protease
Assay: Primary screen GU AMC qHTS for Zika virus inhibitors (AID 1347154);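 also: 0% = no-inhibitor control and -100% = no-enzyme control; nearly all actives have a fitted effect of over 70% in size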
Conditions: Zika NS2B-NS3 unlinked protease, AMC fluorogenic substrate; series mostly up to 54.1 µM
Excerpt: Avindra Nath, Ph.D., National Institute of Neurological Disorders and Stroke (NINDS), Bethesda, MD
Radhakrishnan Padmanabhan, Ph.D., Georgetown University (GU), Washington D.C.
Zika Virus causes congenital defects, including microcephaly and is associated with Guillain-Barre syndrome, eningoencephalitis and myelitis in infected adult. […] Using a target-based approach, we hope to establish a screening paradigm to uncover novel, cell-active NS2B-NS3 protease (Zika Virus) specific inhibitors from NCATS' collection of small molecules using qHTS.
Early Translation Branch (ETB)
National Center for Advancing Translational Sciences (NCATS), Rockville, MD
National Institute of Health (NIH), Bethesda, Maryland
Padmanabhan lab provided the NS2B hydrophilic domain and NS3 protease domain in a noncovalent complex used for the unlinked assay. Control compound aprotinin is obtained from Thermo Scientific (#78432; Waltham, Massachusetts). NS2B-NS3 AMC substrate (Bz-Nle-Lys-Arg-Arg-AMC; Nle-KRR-AMC) purchased from Bachem (#I-1995; Torrance, CA). Ac-VKTGKR-AMC purchased from Genscript or Bachem, Ac-FAAGKR-AMC purchased from Genscript, Ac-GLVKRR-AMC purchased from Genscript, Ac-LKKR-AMC purchased from Genscript.
GU AMC unlinked NS2B-NS3 protease qHTS protocol
Briefly, 3 microL of Zika virus unlinked NS2B-NS3 protease (25 nM for linked final concentration), in assay buffer (10 mM Tris-HCl pH 8.0 with 0.01% Tween 20) was dispensed into a 1,536-well solid-bottom black plate (Greiner Bio One, Monroe, NC). […] Plates were then read immediately on a ViewLux High-throughput CCD imager (PerkinElmer, Waltham, MA) equipped with standard UV fluorescence optics (340(30) nm excitation, 450(20) nm emission) then incubated (room temperature, protected from light) for 15 minutes (~20% conversion). The change in fluorescence intensity over the 15-minute reaction period was normalized against no-inhibitor and no-enzyme controls and the resulting percent inhibition data were fitted to a 4-parameter Hill equation. Aprotinin was used as the intraplate control.

Structure (SMILES) | outcome | activity change, negative = inhibition
CC/C=C\C/C=C\C/C=C\C/C=C\C/C=C\C/C=C\CCC(=O)O | inactive | 
CCCCC[C@H](O)/C=C/[C@H]1[C@H](O)CC(=O)[C@@H]1CCCCCCC(=O)O |  | 5.76% [at 6.83 µM]
O=C(O)CCC/C=C\C[C@@H]1[C@@H](/C=C/[C@@H](O)COc2cccc(Cl)c2)[C@H](O)C[C@@H]1O | inactive | 
NC[C@H]1O[C@H](O[C@H]2[C@H](O)[C@@H](O[C@H]3O[C@H](CO)[C@@H](O)[C@H](N)[C@H]3O)[C@H](N)C[C@@H]2N)[C@H](N)C[C@@H]1O | inactive | 
O=C(O)CCC(=O)c1ccc(-c2ccccc2)cc1 | inactive | 
O=C(O)[C@@H]1C[C@H](CP(=O)(O)O)CCN1 | inactive | 
COc1ccc(C[C@H](C)NC[C@@H](O)c2ccc(O)c(NC=O)c2)cc1 | inactive | 
CCOC(=O)C1=C(COCCN)NC(C)=C(C(=O)OC)C1c1ccccc1Cl (stereo not given) | inactive | 
O=C(OCc1ccccc1)c1ccc(O)cc1 | inactive | 
Nc1ccc(N=Nc2ccccc2)c(N)n1 | inactive | 
CN(C)CCCSc1ccccc1NC(=O)/C=C/c1ccccc1 | inactive | 
O=C1CCC(c2ccccc2)(C2CCN(Cc3ccccc3)CC2)C(=O)N1 (stereo not given) | inactive | 
O=C(O)Cc1nn(Cc2ccc(Br)cc2F)c(=O)c2ccccc12 | inactive | 
COC(=O)C(CN)c1c[nH]c2ccc(OC)cc12 (stereo not given) | inactive | 
N[C@H](CC(=O)O)C(=O)O | inactive | 
CNC(=O)[C@H](Cc1c[nH]c2ccccc12)NC(=O)[C@@H](CC(=O)NO)CC(C)C | inactive | 
COc1ccc2nc(NC(=O)Nc3ccccc3)sc2c1 | inactive | 
C[C@@](Cc1ccc(O)c(O)c1)(NN)C(=O)O | inactive | 
CC/C=C\C/C=C\C/C=C\CCCCCCCC(=O)O |  | -0.651% [at 6.83 µM]
CCC(C)[C@@H](N)C(=O)O (stereo not given in full) | inactive | 
